LT uptake inh: qHTS Assay for Anthrax Lethal Toxin Internalization | Cells, anthrax lethal toxin internalization, FRET ratio (460/530) | Potency, µM (titrated, usually from 40 µM), for the others: at the highest dose activity change, negative = inhibition, usual class: inhibitors | 70,000 compounds, 0.67% hits | AID 912, 2007; also: % is scaled to controls: 0 for no effect and ±100 for the full control effect; nearly all actives have a fitted effect of over 50% in size
SmPrx2 inh: Schistosoma Mansoni Peroxiredoxins (Prx2); AID 448, 2006; S. mansoni Prx2 activity coupled to TGR/GSH (TGR is thioredoxin glutathione reductase), NADPH fluorescence loss, qHTS; 65,000 compounds, 0.07% hits; Potency, µM; Schistosoma mansoni peroxiredoxin 2 (Prx2)
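Enzyme mix: 100 uM NADPH, 25 nM TGR, 700 uM GSH, 50 nM Prx2 in 100 mM phosphate pH 7.4, 10 mM EDTA, 0.01% Tween-20. 15 min RT with compound; NADPH/GSH added, H2O2 starts reaction; NADPH fluorescence read 8 min.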
AmpC inh no det: Promiscuous and Specific Inhibitors of AmpC Beta-Lactamase (assay without detergent); P00811; 71,000 compounds, 1.8% hits; Potency, µM (series often up to 28.7 µM), for inactives: at the highest dose activity change, negative = inhibition; AmpC nitrocefin hydrolysis, absorbance 480 nm, no detergent; also: % of control where 0% means no effect
Target sequence (P00811 whole entry, looked up): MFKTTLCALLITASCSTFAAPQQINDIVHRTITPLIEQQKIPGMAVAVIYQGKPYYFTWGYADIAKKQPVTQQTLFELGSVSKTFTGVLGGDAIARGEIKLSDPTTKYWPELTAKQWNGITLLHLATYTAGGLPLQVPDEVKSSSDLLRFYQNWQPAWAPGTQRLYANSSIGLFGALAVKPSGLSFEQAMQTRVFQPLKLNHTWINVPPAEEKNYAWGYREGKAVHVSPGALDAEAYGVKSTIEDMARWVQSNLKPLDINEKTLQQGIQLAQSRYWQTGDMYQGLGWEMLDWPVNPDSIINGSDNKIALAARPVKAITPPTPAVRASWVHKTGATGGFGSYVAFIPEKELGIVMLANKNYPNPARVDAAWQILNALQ
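AmpC, 20 mM phosphate pH 7.0; 15 min cpd preinc, RT; start with nitrocefin (800 uM stock); A480 kinetic read, 20 s intervals, 4 min. No-enzyme wells = negative control.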
AmpC inh det: Promiscuous and Specific Inhibitors of AmpC Beta-Lactamase (assay with detergent). P00811. purified AmpC, nitrocefin hydrolysis with detergent. Potency, µM (titrated, usually from 28.7 µM), for the others: at the top dose activity change, negative = inhibition. 71,000 compounds, 0.09% hits. AID 584, 2007; active = well fitted curve in the direction sought with a large enough effect; inconclusive = small, poorly fitted or top-dose-only effect; also: % is scaled to controls: 0 for no effect and ±100 for the full control effect
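E. coli AmpC (5.3 nM) in 20 mM phosphate pH 7.0 with 0.01% Triton X-100, preincubated 15 min RT with compound; nitrocefin (2 uL of 800 uM stock) hydrolysis followed by 480 nm absorbance every 20 s over 4 min.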
Active calls of the source: *; [ ] = another dose, or the depositor's remark. Rows were chosen to be rich in hits. Some 2.4% of all compounds tested hit in one or more screens of this group. Unless noted, calls follow the shape of the full dose curve. Potency is read from the fitted curve at half-maximal effect.

O=C1CC(c2ccc(S(=O)(=O)NCc3ccccc3)cc2)CN1 (stereo not drawn) was read as LT uptake inh -8%, SmPrx2 inh >57, AmpC inh no det 4µM*[single pt active] and AmpC inh det 14%.
`Oc1ccc(CN2CCN(Cc3ccccc3)CC2)c2cccnc12` gave LT uptake inh inconclusive, SmPrx2 inh >57, AmpC inh no det 8% and AmpC inh det 2%.
Screening CN(C)c1ccc(C(=O)Nc2nc3c(s2)CCCC3)cc1 returned LT uptake inh 13µM*, SmPrx2 inh >57, AmpC inh no det 4% and AmpC inh det -2%.
For COc1cccc(Cn2nnc(C(=O)NCc3ccc(F)cc3)c2N)c1 the results were LT uptake inh -12%, SmPrx2 inh >57, AmpC inh no det 4µM*[single pt active] and AmpC inh det 13%.
O=C(COc1ccc(Cl)cc1)NCc1nnc(SCC(=O)Nc2ccccc2)o1 was read as LT uptake inh -3%, SmPrx2 inh >57, AmpC inh no det 30% and AmpC inh det -4%.
`O=C(O)CC(CC(=O)Nc1nncs1)c1ccccc1` (stereo not drawn) gave LT uptake inh 4%, SmPrx2 inh >57, AmpC inh no det -21% and AmpC inh det -5%.
For Cc1ccccc1CNc1ncnc2c1ncn2[C@@H]1O[C@@H](CO)[C@H](O)[C@@H]1O the results were LT uptake inh inconclusive, SmPrx2 inh >11, AmpC inh no det 2% and AmpC inh det -3%.
`CCOC(=O)C1CCN(c2c(N3CCCC(C(=O)OCC)C3)c(=O)c2=O)CC1` (stereo not drawn) gave LT uptake inh inconclusive, SmPrx2 inh >57, AmpC inh no det 15% and AmpC inh det 4%.
CN1CCN(c2cc3c(c4c2[nH]c2ccccc24)C(=O)CC(C)(C)C3)CC1 was read as LT uptake inh inconclusive, SmPrx2 inh >57, AmpC inh no det 3.2µM*[single pt active] and AmpC inh det 12%.
For CCCc1ccc(OCc2ccc(C(=O)N3CCN(c4ccccn4)CC3)o2)c(OC)c1 the results were LT uptake inh 13µM*, SmPrx2 inh >57, AmpC inh no det 125% and AmpC inh det -5%.
For O=C(Nc1ccc2c(c1)OCCO2)c1ccco1 the results were LT uptake inh 10µM*, SmPrx2 inh >57, AmpC inh no det 3% and AmpC inh det 9%.
For COC(=O)C(C)Sc1nnc(Cc2cc(=O)[nH]c(=O)[nH]2)n1-c1cccc(OC)c1 (stereo not drawn) the results were LT uptake inh 0%, SmPrx2 inh >57, AmpC inh no det 4µM*[single pt active] and AmpC inh det 13%.
COc1ccc2cc3cc(C(=O)Nc4ccc5c(c4)OCCO5)oc3nc2c1 was read as LT uptake inh 1µM*, SmPrx2 inh >57, AmpC inh no det 48% and AmpC inh det 0%.
For O=C(NCc1ccccc1)C1CCCN(S(=O)(=O)c2cccnc2)C1 (stereo not drawn) the results were LT uptake inh -6%, SmPrx2 inh >57, AmpC inh no det 0% and AmpC inh det -2%.
For COC(=O)[C@@H]1C[C@@H]1[C@@H](NP(=O)(c1ccccc1)c1ccccc1)c1ccccc1 the results were LT uptake inh -6%, AmpC inh no det 96% and AmpC inh det 2%.
O=C1OC2(c3cc(Br)c(O)c(Br)c3Oc3c2cc(Br)c(O)c3Br)c2c(Cl)c(Cl)c(Cl)c(Cl)c21 was read as LT uptake inh inconclusive, AmpC inh no det -21% and AmpC inh det 2%.
For Cc1cc2nc(SCC(=O)Nc3nonc3C)c3c(c2cc1C)CCCC3 the results were LT uptake inh -17%, SmPrx2 inh >57, AmpC inh no det 13µM* and AmpC inh det 1%.
N#CCCn1c(=O)c(-c2ccccc2)nc2cnc(Oc3ccccc3)nc21 was read as LT uptake inh inconclusive, SmPrx2 inh >57, AmpC inh no det 10% and AmpC inh det 0%.
Screening Cc1ccc2oc(=O)c3cc(C(=O)NCCN4CCN(C)CC4)sc3c2c1 returned LT uptake inh -17%, SmPrx2 inh >57, AmpC inh no det 4µM*[single pt active] and AmpC inh det 14%.
CCOC(=O)C1=C(N)Oc2ccc(Br)cc2[C@@H]1[C@@H](C#N)C(=O)OCC was read as LT uptake inh inconclusive, SmPrx2 inh 39*, AmpC inh no det 0% and AmpC inh det 0%.
For Cn1cc(Cl)c(C(=O)N(Cc2ccccc2)c2ccccn2)n1 the results were LT uptake inh 5%, SmPrx2 inh >57, AmpC inh no det 4µM*[single pt active] and AmpC inh det 21%.
Screening Cc1ccc(NC(=[OH+])c2cc3ccccc3cc2O)c(C)c1.Cc1ccc(NC(=[OH+])c2cc3ccccc3cc2O)c(C)c1.[Ni] returned LT uptake inh inconclusive, SmPrx2 inh >57, AmpC inh no det inconclusive and AmpC inh det -4%[5.75 µM].
Screening Cc1cccc(CNc2nc(-c3ccccc3CN(C)C)nc3ccccc23)c1 returned LT uptake inh inconclusive, SmPrx2 inh >57, AmpC inh no det 84% and AmpC inh det 8%.
O=C(NCc1ccccc1)c1c[nH]c2ccc(S(=O)(=O)Nc3ccc4c(c3)OCCO4)cc2c1=O was read as LT uptake inh -6%, SmPrx2 inh >57, AmpC inh no det 10µM* and AmpC inh det -2%.
Screening O=C(Cn1c(=O)n(Cc2ccco2)c(=O)c2ccccc21)Nc1cccc(Cl)c1 returned LT uptake inh 2.5µM*, SmPrx2 inh >57, AmpC inh no det 2.5µM*[single pt active] and AmpC inh det 13%.
Cn1c(=O)n2n(c1=O)[C@H]1[C@H](O)[C@H]3O[C@@H]3/C(=N/OC[C@@H](O)COCc3ccco3)[C@@H]1CC2 was read as LT uptake inh -3%[8 µM].
`CC(CCc1ccco1)NC(=O)Cn1ncc2c(=O)oc3ccccc3c21` (stereo not drawn) gave LT uptake inh -15%, SmPrx2 inh >57, AmpC inh no det 4µM*[single pt active] and AmpC inh det 14%.
`NNc1c(C(N)=O)c2c(N)ncnc2n1[C@@H]1O[C@H](CO)[C@@H](O)[C@@H]1O` gave LT uptake inh -11%[8 µM], SmPrx2 inh >57, AmpC inh no det -12%[5.75 µM] and AmpC inh det -3%[5.75 µM].
`Cc1nc2ccccc2c2oc(C(=O)NCCN3CCN(C)CC3)cc12` gave LT uptake inh inconclusive, SmPrx2 inh >57, AmpC inh no det -16% and AmpC inh det 6%.
For CCCCC(=O)Nc1cc(N(C)C)nc2ccccc12 the results were LT uptake inh -3%, SmPrx2 inh >57, AmpC inh no det 8% and AmpC inh det -2%.
O=S(=O)(Nc1nccs1)c1cc(Cl)ccc1Cl was read as LT uptake inh 2%, SmPrx2 inh >57, AmpC inh no det 10µM*[single pt active] and AmpC inh det -5%.
Screening O=c1oc2ccccc2n1CCc1ccccc1 returned LT uptake inh -4%, SmPrx2 inh >57, AmpC inh no det -11% and AmpC inh det -2%.

Source: PubChem BioAssay
